# According to PubChem BioAssay AID624273 (Broad Institute, 2012):
# In all, about 1,000 compounds went through this assay and about 230 (23%) were called active. About 1% were inconclusive and are not listed. The list shows a part of the results. Results with a measured potency or affinity are listed apart. A number with no mark means an inactive call. The rule behind the calls is not given here.
# Molecular target: Long-chain-fatty-acid--AMP ligase FadD28 (Mycobacterium tuberculosis (strain ATCC 25618 / H37Rv)) (UniProt P9WQ59)
# Sequence (P9WQ59 whole entry, looked up): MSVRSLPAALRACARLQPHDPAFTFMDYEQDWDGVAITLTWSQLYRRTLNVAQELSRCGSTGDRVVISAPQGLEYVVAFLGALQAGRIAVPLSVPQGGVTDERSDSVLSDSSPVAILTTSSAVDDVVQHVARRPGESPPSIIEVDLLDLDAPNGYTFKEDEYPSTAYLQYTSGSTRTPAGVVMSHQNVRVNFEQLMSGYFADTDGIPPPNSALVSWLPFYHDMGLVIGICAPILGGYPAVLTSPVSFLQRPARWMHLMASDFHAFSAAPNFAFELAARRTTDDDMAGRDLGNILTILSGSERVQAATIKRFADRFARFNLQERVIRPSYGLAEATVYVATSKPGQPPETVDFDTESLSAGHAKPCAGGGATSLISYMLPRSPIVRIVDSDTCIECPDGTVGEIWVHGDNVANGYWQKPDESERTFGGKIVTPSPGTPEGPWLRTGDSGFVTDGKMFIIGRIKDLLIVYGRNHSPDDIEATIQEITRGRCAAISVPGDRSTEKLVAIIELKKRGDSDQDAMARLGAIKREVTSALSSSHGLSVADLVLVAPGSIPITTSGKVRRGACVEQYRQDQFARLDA
# Assay: inhibitors of FadD28 bisubstrate probe binding, dose response, biochemical, fluorescence polarization, cherry-pick (AID 624273)
# Settings: series mostly up to 50 µM; activity change, negative = inhibition: at the top concentration
row,Compound,"activity change, negative = inhibition [%]"
1,O=c1[nH]c(=S)[nH]c(O)c1/C=C1\C=Nc2ccccc21,-3.93
2,CCOC(=O)C(O)(C1C(=O)CC(C)(C)CC1=O)C(F)(F)F (stereo unspecified),-8.07
3,O=C1CC(c2cc(F)ccc2F)c2cc3c(cc2N1)CCC3 (stereo unspecified),-3.23
4,OC1(c2ccc3c(c2)OCO3)CCN(Cc2ccccn2)CC1,-0.883
5,C[C@@H]1CN([C@H](C)CO)C(=O)c2cc(NC(=O)Nc3ccc(C(F)(F)F)cc3)ccc2O[C@H]1CN(C)C(=O)Nc1ccc(F)cc1,-0.926
6,CCN(C(=O)CSc1nnc(SC)s1)c1c(N)n(Cc2ccccc2)c(=O)[nH]c1=O,-4.76
7,O=C(CCCCn1c(=O)c2ccccc2n(CC(=O)Nc2ccc(F)cc2)c1=O)NCc1ccco1,-18.9
8,CCN(CC)S(=O)(=O)c1cc(C(=O)Nc2cc(Cl)ccc2N2CCN(C)CC2)ccc1Cl,-17
9,CCCCCCCCCCCCCCCCCCNc1ccn(C2OC(COP(=O)(O)OCC3OC(n4cc(F)c(=O)[nH]c4=O)CC3O)C(O)C2O)c(=O)n1 (stereo unspecified),0.561
10,S=C(Nc1ccccc1)N1CCN(c2ccc(N3CCOCC3)nn2)CC1,-4.53
11,COc1ccccc1CN1CCN(C(=O)c2ccco2)CC1,-5.09
12,N#CC1(NC(=O)COC(=O)C2=COCCO2)CCCCC1,-1.19
13,Cc1ccccc1-c1cc(C(=O)N2CCCC2)c2ccccc2n1,7.43
14,COc1cc(/C=C2\C(=O)ON=C2c2ccccc2)cc(Br)c1O,-5.09
15,CC(=O)Nc1cnc(-c2ccc(O)cc2C)cn1,1.39
16,CCOc1ccc(CNC(=O)CCc2cn(C)c3ccccc23)cc1OC,-4.76

row,Compound,"activity change, negative = inhibition [%]"
1,O=C(c1cc2cc(F)ccc2[nH]1)N1CCc2ccccc2C1,-16.4
2,COc1ccc(-c2coc3c(C(=O)Nc4cccc(C(C)=O)c4)cccc23)c(C)c1,-0.536
3,COc1ccc(NC(=O)c2ccccc2NS(C)(=O)=O)cc1OC,-3.77
4,CCN(CC(=O)Nc1c(F)cccc1F)C(=O)Cc1ccccc1,-2.25
5,N#CC1=C(N)OC2=C(C(=O)CCC2)C1c1cc2c(cc1Cl)OCO2 (stereo unspecified),-6.31
6,COc1ccc(-c2coc3cc(O[C@@H]4O[C@H](CO)[C@@H](O)[C@H](O)[C@H]4O)ccc3c2=O)cc1,-3.03
7,Cc1ccc(OCc2n[nH]c(=S)n2-c2ccc(Br)cc2)cc1,-6.22
8,Cc1ccc2c(c1)N(C(=O)NC1CCCCC1)C(C)(C)CC2C (stereo unspecified),-2.78
9,COc1ccc(S(=O)(=O)N2CCCCCC2)cc1NC(=O)c1ccccc1S(C)(=O)=O,-4.29
10,COc1cc([N+](=O)[O-])ccc1NC(=S)NC(=O)CC(C)(C)C,-11.9
11,O=C(Nc1ccc(NC(=O)c2cc([N+](=O)[O-])ccc2N2CCOCC2)cc1)c1cccs1,-10.1
12,COc1ccc(-n2nnnc2SCC(=O)Nc2ccccc2N2CCOCC2)cc1OC,-5.58
13,Cc1ccc(NC(=O)COC(=O)c2cccc(OC(F)F)c2)cc1S(=O)(=O)N1CCCCC1,-4.36
14,Cc1ccc(C(=O)N2CCCC2)cc1S(=O)(=O)N1CCOCC1,-10.9
15,Cc1cc(NCC(=O)Nc2ccc(C)c(S(=O)(=O)N3CCOCC3)c2)ccc1Br,-7.05
